# PNC inhibitor = inhibitors of perinucleolar compartment assembly | PC3M PTB-GFP, PNC prevalence imaging, 16 h; hits give low values | activity change (PNC), negative = inhibition, % at 10 µM | 3.1% of 140,000 active | AID 2417;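 active means readout at or below -70, meaning at least 70% loss of cells showing the perinucleolar compartment, a nuclear body marking cancer cells; inconclusive means readout between -30 and a set limit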;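 further: plate controls were DMSO wells for no effect and camptothecin positive control wells for full effect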
#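 Read-out is percentage of cells bearing a perinucleolar compartment, from automated 20x imaging of fixed, Hoechst-stained PC3M PTB-GFP cells. Cells were seeded 4 h, then exposed 16 h to compound (23 nl of library stock) in duplicate plates.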
# ALOX12 inhib = 12-hLO (ALOX12) enzyme inhibition; P18054; purified 12-hLO, xylenol orange hydroperoxide absorbance; Potency, µM (highest dose often 57.1 µM), without a hit: at the highest dose activity change, negative = inhibition, hits mostly inhibitors; 0.12% of 150,000 active; AID 1452; further: potency means the concentration at half of the fitted maximal effect; nearly all actives have a fitted effect of over 55% in size
#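 Hydroperoxide formation by human 12-lipoxygenase from 40 uM arachidonic acid was followed colorimetrically via ferric-xylenol orange complex, using the 573/405 nm absorbance ratio. Enzyme concentration was 150 nM, with 30 min reaction at room temperature.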
# ALOX15B inhib = blocks human 15-lipoxygenase 2 activity; O15296; purified 15hLO-2, xylenol orange hydroperoxide absorbance; Potency, µM (titrated, usually from 57.1 µM), for inactives: at the highest dose activity change, negative = inhibition, actives largely listed as inhibitors; 0.56% of 110,000 active; further: potency means the concentration at half of the fitted maximal effect; nearly all actives have a fitted effect of over 60% in size
# Target sequence (O15296 whole entry, looked up): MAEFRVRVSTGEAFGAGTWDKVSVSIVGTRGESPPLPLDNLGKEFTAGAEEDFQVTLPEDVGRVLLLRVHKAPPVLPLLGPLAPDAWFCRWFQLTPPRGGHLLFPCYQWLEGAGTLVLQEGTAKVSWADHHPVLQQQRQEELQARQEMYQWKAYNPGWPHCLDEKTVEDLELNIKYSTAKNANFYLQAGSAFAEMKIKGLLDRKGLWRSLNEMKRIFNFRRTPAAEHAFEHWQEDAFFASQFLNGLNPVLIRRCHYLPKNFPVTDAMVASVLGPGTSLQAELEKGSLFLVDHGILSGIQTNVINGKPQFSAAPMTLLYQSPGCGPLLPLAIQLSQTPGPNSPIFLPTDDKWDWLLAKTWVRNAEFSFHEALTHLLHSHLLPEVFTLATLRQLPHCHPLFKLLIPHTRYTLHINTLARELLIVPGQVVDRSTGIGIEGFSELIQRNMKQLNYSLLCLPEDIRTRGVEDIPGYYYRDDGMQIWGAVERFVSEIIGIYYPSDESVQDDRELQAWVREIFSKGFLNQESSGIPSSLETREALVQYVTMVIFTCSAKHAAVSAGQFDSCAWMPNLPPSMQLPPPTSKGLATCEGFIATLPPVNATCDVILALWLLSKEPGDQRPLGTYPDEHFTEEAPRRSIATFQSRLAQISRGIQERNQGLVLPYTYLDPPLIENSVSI
#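 Purified human 15hLO-2 (50 nM final) preincubated with compounds 15 min at room temperature in 25 mM Hepes pH 7.5, 0.01% Triton X-100, then 45 uM arachidonic acid added for 90 min; hydroperoxide detected via ferrous/xylenol orange, 573/405 nm absorbance ratio.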
# * = called active by the depositor; ? = inconclusive; nt = not tested or not shown; [ ] = remark or other dose. Sampled rows, rich in hits. Any-hit rate of the full collection: about 3.1%. Unless noted, the call rests on the fitted dose curve; in most records, active means well fitted curve in the direction sought with a large enough effect; inconclusive means small, poorly fitted or top-dose-only effect, or another doubt; inactive means no such curve, though single readings can be large; an effect the other way counts as inactive or inconclusive. Unless noted, on the % scale 0 is the no-effect control and ±100 the full control effect.
SMILES,PNC inhibitor,ALOX12 inhib,ALOX15B inhib
O=C(N/N=C/c1cccnc1)C(O)(c1ccccc1)c1ccccc1,95,-6%,-19%
O=C(CN1C(=O)c2ccccc2S1(=O)=O)NCc1ccccn1,-25,3%,8%
CC(C1OC(C)(C)C(O)C1O)C1CC[C@@]2(C)C3=CCC4C(C)(C)C(=O)CC[C@]4(C)C3CC[C@@]12C (some centres undefined),nt,-4%,-12%
CCOC(=O)CSc1nc(C)cc(C)n1,-28,1%,4%
CC1CCCCC1NC(=O)CSc1nnc(-c2ccccc2)n1N (centres undefined),-122*,-6%,0%
Cc1cc(SCC(=O)c2ccc(Br)cc2)cc(C)[o+]1,nt,-8%[11.4 µM],-13%[11.4 µM]
Cn1c2ccccc2c2ncn(CCN3CCOCC3)c(=O)c21,-87*,-1%,-2%
Cc1ccccc1N1C(=O)c2cc(S(N)(=O)=O)c(Cl)cc2N[C@H]1C,nt,-1%[25.6 µM],13%[25.6 µM]
O=c1c2ccccc2oc2nc(-c3ccco3)n(CCc3ccccc3)c(=O)c12,-100*,-5%,-5%
FC(F)(F)c1ccccc1-c1cc(N2CCNCC2)ncn1,nt,-6%,7%
CCCC(=O)NC(c1cccs1)c1cc([N+](=O)[O-])c2cccnc2c1O (centres undefined),-27,?,nt
CCCn1nc(NC(=O)c2cccs2)c2cc3cc(OC)ccc3nc21,-90*,-4%,14%
Cc1[nH]c2ccccc2c1-c1cc(-c2cc(-c3c(C)[nH]c4ccccc34)nc(N)n2)nc(N)n1,nt,2%[11.4 µM],-4%[11.4 µM]
C[C@@H](C(=O)O)c1ccc(N2Cc3ccccc3C2=O)cc1,nt,-3%[25.6 µM],9%[25.6 µM]
COc1ccc(CCN(C)CCCC(C#N)(c2cc(OC)c(OC)c(OC)c2)C(C)C)cc1OC (centres undefined),-115*,-4%,nt
CCOC(=O)c1c(NC(=O)c2ccc(N3C(=O)[C@@H]4[C@H](C3=O)[C@H]3C=C[C@@H]4C3)cc2)sc2c1CC(C)CC2 (some centres undefined),-125*,2%,nt
NCCC[C@H](N)CC(=O)N[C@H]1CNC(=O)[C@@H]([C@@H]2C[C@H](O)N=C(N)N2)NC(=O)/C(=C/NC(N)=O)NC(=O)[C@@H](CO)NC(=O)[C@@H](CO)NC1=O,nt,1%[25.6 µM],10%[25.6 µM]
C=CCN1CCc2c(cc(O)c(O)c2Cl)[C@H](c2ccccc2)C1,nt,-21%,?
Cc1ccc(C)c(OCCn2c(=O)c3c(ncn3C3CCCC3)n(Cc3ccccc3)c2=O)c1,-119*,-5%,nt
Cc1cc(NC(=O)CCC(=O)N(CC(=O)NCC2CCCO2)c2ccc3c(c2)OCCO3)no1 (centres undefined),-6,-2%,nt
COc1ccc(-c2cc(=O)c3c(O)cc(O[C@H]4OC(COC5OC(C)C(O)C(O)[C@H]5O)C(O)C(O)C4O)cc3o2)cc1O (some centres undefined),nt,-5%,10%
Cc1cccc(-n2c(-c3ccco3)n[nH]c2=S)c1,?,0%,nt
COCCNC(=O)CN(c1ccc(C)cc1)S(=O)(=O)c1ccccc1,39,-2%,-1%
O=C(O)[C@H](Cc1ccc(O)c([N+](=O)[O-])c1)N1C(=O)c2ccccc2C1=O,nt,4%[11.4 µM],-6%[11.4 µM]
O=C(Oc1ccccc1)N1CCC2(CC1)CN(c1ncccn1)C2,nt,0%,-5%
SMILES,PNC inhibitor,ALOX12 inhib,ALOX15B inhib
Cn1cnc([N+](=O)[O-])c1[Se]c1nc(N)nc2c1ncn2[C@@H]1O[C@@H](CO)[C@H](O)[C@@H]1O,nt,-5%[11.4 µM],-6%[11.4 µM]
CC(C)(Oc1ccc(-c2cccc3ccccc23)cc1)C(=O)O,nt,10%[11.4 µM],-8%[11.4 µM]
COc1cccc(C(=O)Nn2c(C)nnc2-n2nc(C)cc2C)c1,-100*,-3%,nt
COCCCNc1nc(-c2ccncc2)nc2ccccc12,35,-1%,-7%
COc1ccc(S(=O)(=O)N2CCC(C(=O)Nc3cccc(Cl)c3)CC2)cc1OC,2,-5%,0%
Cc1ccc(N2C(=O)/C(=C\c3ccco3)SC2=S)cc1,31,7.9µM*,?
N#CCCn1c(=O)c(-c2cc(F)cc(F)c2)nc2cnc(OCc3ccccc3)nc21,nt,-4%,-3%
CN(C)c1nc(OCCNC(=O)COc2ccccc2Cl)nc(N(C)C)n1,-84*,-7%,nt
COCCOC(=O)C1=C(C)NC(=O)NC1c1cn(-c2ccccc2)nc1-c1cccs1 (centres undefined),-27,-7%,0%
O=C(CCCn1c(=O)c2sccc2n(CC(=O)NCc2ccco2)c1=O)NCc1ccco1,9,-2%,2%
CCCCC(=O)Nc1sc(C(=O)N(CC)CC)c(C)c1C(=O)OC,-100*,-4%,nt
CC(C)COP(=O)(CNC(=O)CN1C(=O)c2ccccc2S1(=O)=O)OCC(C)C,-82*,0%,nt
COc1ccc(-c2nc3cnc(N4CCNCC4)nc3n(C3CC3)c2=O)cc1,nt,-2%,-3%
FC(F)(F)c1cc(CO[C@H]2CCCN[C@H]2c2ccccc2)cc(C(F)(F)F)c1,nt,-2%,46%
O=C1S/C(=C/c2ccc(N3CCOCC3)o2)C(=O)N1Cc1c(F)cccc1Cl,-28,-9%,?
CC1(C)CC(=O)C(C(=O)Cc2ccccc2[N+](=O)[O-])C(=O)C1,?,1%,nt
COC(=O)CCC(C)C1CCC2C3CC[C@H]4CC(O)CC[C@@]4(C)C3CC(O)[C@]12C (some centres undefined),nt,-7%,-6%
CC(=NC1CCCCC1)C1=C(O)c2ccccc2C1=O,34,-10%,16µM*

# Compound activity: PubChem, National Center for Advancing Translational Sciences (NCATS)
